The source of these data is PubChem BioAssay (NCI).

Among the test systems are BT-549 breast; MDA-MB-435 melanoma; SW-620 colon; MCF7 breast; HCT-116 colon; HCC-2998 colon; KM12 colon.
Holding throughout (assay): NCI-60 one-dose screen, 48 h (100 = growth as untreated, 0 = no growth, -100 = all killed)
Settings in all cases: 10 µM unless noted

The panel holds about 83,000 compounds, 20% with a hit somewhere; the sample as a whole holds those more often.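 The endpoint reported here, percent growth, reads 100 for growth as untreated, 0 for no net growth and -100 for all cells dead.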 Unmarked numbers belong to inactive results. Active and inactive are the calls of the source. How the source made its calls: active means growth percent below 10; inactive means the rest.

On to `CCOC(=O)C1=C(C)n2nc(CC#N)c(C#N)c2NC1c1ccc(Cl)cc1` (centres undefined), for which the growth in the assay on BT-549 breast was 92%; in the assay with MDA-MB-435 melanoma, 100%; in the assay on SW-620 colon, 97.5%; in the assay with MCF7 breast it was 90.2%; in the assay with HCT-116 colon it was 101%; in the assay on HCC-2998 colon, 99.9%. Moreover, in the assay on KM12 colon, the growth is 85.4%.
In the case of `CCSc1ccc(C2C(Br)C(=O)N2c2cc(OC)c(OC)c(OC)c2)cc1` (centres undefined), the growth with BT-549 breast was 13.8%; in the assay with MDA-MB-435 melanoma, -1.6% (active); with SW-620 colon, 23%; with MCF7 breast it was 13.2%; in the assay with HCT-116 colon, 4.7% (active); with HCC-2998 colon it was 31.7%. Besides, in the assay on KM12 colon, the growth was 17%.
Consider `NC[C@@H]1CCN(c2cc3c(cc2F)c(=O)n(N)c(=O)n3Cc2ccc(-c3ccccc3)cc2)C1`, for which the growth with BT-549 breast is 69.3%; in the assay with MDA-MB-435 melanoma, 76.6%; with SW-620 colon it was 84.2%; with MCF7 breast it was 79.4%; in the assay on HCT-116 colon, 65.3%; with HCC-2998 colon it was 96%. Further, the growth in the assay on KM12 colon was 96.9%.
Consider `Cc1ccc(-c2nc(C#N)c(S(=O)(=O)N(C)CCO)o2)cc1`, for which the growth is 76.7% with BT-549 breast; 65% in the assay with MDA-MB-435 melanoma; 35.1% with SW-620 colon; 39.8% with MCF7 breast; 53.4% in the assay on HCT-116 colon; 107% in the assay on HCC-2998 colon. Also, the growth in the assay on KM12 colon was 89.9%.
Regarding `Nc1c(C(=O)Nc2cccc3ccccc23)sc2nc3c(cc12)COCC3`, the growth with BT-549 breast was 51.3%; in the assay with MDA-MB-435 melanoma, -1.93% (active); in the assay with SW-620 colon, 24.9%; in the assay on MCF7 breast it was 18.7%; with HCT-116 colon it was 26.3%; in the assay on HCC-2998 colon, 85.5%. For the same compound, the growth in the assay on KM12 colon was 40.7%.
Regarding `CC(C)(C)CC(C)(C)Cc1ccc(OCCOCC[N+](C)(C)Cc2ccccc2)cc1`, the growth in the assay on BT-549 breast is -16% (active); in the assay with MDA-MB-435 melanoma, -23.9% (active); with SW-620 colon, 30.2%; with MCF7 breast, 12.9%; with HCT-116 colon, 20.8%; in the assay with HCC-2998 colon it was -10% (active). In addition, in the assay on KM12 colon, the growth is -52.6% (active).
Consider `O=C(/C(=C/c1ccc([N+](=O)[O-])cc1)SCc1ccc(F)cc1)c1ccc(Cl)cc1`, for which the growth with BT-549 breast was 84.9%; with MDA-MB-435 melanoma, 43.9%; with SW-620 colon it was 1.44% (active); in the assay on MCF7 breast, -21.8% (active); in the assay with HCT-116 colon, 0.116% (active); with HCC-2998 colon, 84.3%. Also, the growth in the assay on KM12 colon was 19.5%.
With `CC(=O)Nc1c(C(=O)Nc2ccccc2)sc2nc3c(cc12)C(OC(C)=O)CCC3` (centres undefined), the growth in the assay on BT-549 breast is 83.6%; in the assay with MDA-MB-435 melanoma, 35.3%; with SW-620 colon, 97.4%; in the assay with MCF7 breast, 97.6%; in the assay with HCT-116 colon, 104%; in the assay on HCC-2998 colon it was 68.7%. Besides, the growth in the assay on KM12 colon was 80.2%.
Turning to `CCN1CCN(c2ccc(NC(=O)Nc3nc4ccc(-c5ccccc5OC)cc4s3)cc2)CC1`, the growth was 31.6% in the assay on BT-549 breast; -85.5% (active) in the assay on MDA-MB-435 melanoma; -70% (active) with SW-620 colon; -70.8% (active) with MCF7 breast; -82.3% (active) with HCT-116 colon; -88.1% (active) in the assay on HCC-2998 colon. The growth in the assay with KM12 colon is -83.5% (active).
Consider `NC(=O)C(O)(c1ccccc1)c1ccccc1`, for which the growth with BT-549 breast was 113%; with MDA-MB-435 melanoma, 103%; with SW-620 colon, 96%; in the assay on MCF7 breast, 91.5%; in the assay with HCT-116 colon, 103%; in the assay with HCC-2998 colon, 98.5%. In the assay on KM12 colon, the growth is 96.9%.
As to `COc1cc(NCC(=O)Nc2cc(Nc3ccc(C)cc3)ncn2)c(Cl)c(OC)c1Cl`, the growth is 101% in the assay on BT-549 breast; 102% in the assay on MDA-MB-435 melanoma; 103% in the assay on SW-620 colon; 78.6% in the assay on MCF7 breast; 88.4% in the assay with HCT-116 colon; 92.6% in the assay with HCC-2998 colon. Besides, in the assay with KM12 colon, the growth is 87.5%.
Take `CC1=C(CCCOC(=O)NCCCl)C2=C(C)C3(CC3)[C@@](C)(O)C(=O)C2=C1`: the growth with BT-549 breast is 17.5%; in the assay on MDA-MB-435 melanoma it was 84.8%; in the assay on SW-620 colon, 80.3%; with MCF7 breast, 29.8%; in the assay with HCT-116 colon, 28.2%; with HCC-2998 colon, 28.8%. For the same compound, the growth in the assay with KM12 colon is 79.2%.
On to `COc1cc(NCC(=O)Nc2cc(Nc3cccc(C(F)(F)F)c3)ncn2)c(Cl)c(OC)c1Cl`, for which the growth is 88.9% in the assay on BT-549 breast; 102% in the assay with MDA-MB-435 melanoma; 104% with SW-620 colon; 85.8% in the assay on MCF7 breast; 87.4% with HCT-116 colon; 103% in the assay with HCC-2998 colon. For the same compound, the growth in the assay with KM12 colon is 92.3%.
In the case of `COc1cc(-c2nn(-c3ccc(Br)cc3)cc2CO)ccc1O`, the growth is 89.6% with BT-549 breast; 108% with MDA-MB-435 melanoma; 104% with SW-620 colon; 92.1% in the assay with MCF7 breast; 92.6% in the assay with HCT-116 colon; 104% with HCC-2998 colon. The growth in the assay on KM12 colon was 91.7%.
As for `Cc1c(O)c(=O)ccn1-c1nc2ccccc2s1`, the growth is 93.4% with BT-549 breast; 99.7% in the assay with MDA-MB-435 melanoma; 94.9% in the assay on SW-620 colon; 98.6% in the assay with MCF7 breast; 95.8% in the assay on HCT-116 colon; 114% with HCC-2998 colon. In the assay on KM12 colon, the growth was 98.5%.
Take `CCCCCCCc1n(Cc2ccc3ccccc3c2)c2ccccc2[n+]1Cc1ccc2ccccc2c1`: the growth is -86.6% (active) in the assay on BT-549 breast; -92.3% (active) with MDA-MB-435 melanoma; -80% (active) with SW-620 colon; -64.7% (active) in the assay with MCF7 breast; -84.6% (active) in the assay with HCT-116 colon; -61.2% (active) in the assay with HCC-2998 colon. Moreover, in the assay with KM12 colon, the growth was -74.9% (active).
Consider `COc1ccc(C(=O)c2cc(OC)c(OC)c(OC)c2)cc1OC(=O)C(Cl)(Cl)Cl`, for which the growth was -0.136% (active) in the assay with BT-549 breast; -13.5% (active) in the assay with MDA-MB-435 melanoma; 22.9% with SW-620 colon; 9.81% (active) with MCF7 breast; 4.91% (active) in the assay with HCT-116 colon; 15.4% with HCC-2998 colon. Moreover, the growth with KM12 colon was 9.4% (active).
